# Hits are enriched below; roughly 22% of the tested compounds scored in any of these assays.
# LmPK inh: inhibitors of Leishmania mexicana pyruvate kinase. Q27686. purified LmPK, Kinase-Glo ATP luminescence, 1 h. Potency, µM (series often up to 57.5 µM), for the others: top-dose activity change, negative = inhibition, hits mostly inhibitors. actives 0.37% (n = 290,000); note: potency is the fitted concentration of half-maximal effect; % is set by controls: 0 for no effect and ±100 for the full control effect
# Target sequence (Q27686 whole entry, looked up): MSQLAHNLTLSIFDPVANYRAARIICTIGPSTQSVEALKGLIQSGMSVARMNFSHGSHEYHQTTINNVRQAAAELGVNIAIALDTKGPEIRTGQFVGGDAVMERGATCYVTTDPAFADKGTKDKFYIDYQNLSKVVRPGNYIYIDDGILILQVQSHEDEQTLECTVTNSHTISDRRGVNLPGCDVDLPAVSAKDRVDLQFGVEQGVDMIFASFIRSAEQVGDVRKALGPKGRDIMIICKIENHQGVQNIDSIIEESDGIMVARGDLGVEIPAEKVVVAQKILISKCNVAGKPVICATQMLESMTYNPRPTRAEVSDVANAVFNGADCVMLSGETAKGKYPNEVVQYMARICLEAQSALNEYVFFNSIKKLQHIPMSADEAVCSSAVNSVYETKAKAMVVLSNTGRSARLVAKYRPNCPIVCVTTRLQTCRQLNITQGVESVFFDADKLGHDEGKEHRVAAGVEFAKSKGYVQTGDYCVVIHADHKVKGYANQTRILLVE
#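 ATP generated from ADP (0.1 mM) and PEP (0.5 mM) by 0.1 nM LmPK over 1 h at room temperature (pH 7.2 imidazole buffer) was detected by coupled luciferase luminescence. Values were normalized to uninhibited and no-enzyme wells.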
# Pf growth 48h: inhibits P. falciparum growth in the first generation, 48 h | actives 5.9% (n = 310,000) | P. falciparum luciferase growth in erythrocytes, 48 h | Potency, µM (series often up to 28.7 µM), for inactives: at the top dose activity change, negative = inhibition, most hits filed as inhibitors | AID 504832; note: potency is the fitted concentration of half-maximal effect; % is set by controls: 0 for no effect and ±100 for the full control effect
#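 Luminescence readout; reporter = integrated firefly luciferase in P. falciparum. RBC culture at 2% hematocrit, 0.1% parasitemia final, 37 C/5% CO2; decreased signal taken as growth inhibition.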
# Shiga toxin inh: blocks Shiga toxin action in Vero cells; Vero cells, Shiga toxin protein synthesis inhibition reporter; inhibition, % at 38.7 µM; actives 9.2% (n = 290,000); AID 2315; in the data active = inhibition mostly above about 28%, no sharp cut-off; inactive = mostly below about 43%; note: 0% is about no effect
# CHX counter: affects cycloheximide protein synthesis inhibition readout, counter-screen | max response, % | actives 12% (n = 300,000) | cell reporter, cycloheximide protein synthesis inhibition counterscreen; in the data active = max response mostly above about 13%, no sharp cut-off; inactive = mostly below about 14%; note: read at 38.3 µM for the half of the compounds with a filed dose; 0% is about no effect
# Pf growth 96h: P. falciparum growth inhibition at 96 hours. actives 6.9% (n = 320,000). Potency, µM (top dose mostly 28.7 µM), for the others: at the top dose activity change, negative = inhibition, most hits filed as inhibitors. AID 504834. P. falciparum luciferase reporter growth, 96 h; note: potency is the fitted concentration of half-maximal effect; % is set by controls: 0 for no effect and ±100 for the full control effect
#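 Infected RBCs, 2% Hct / 0.05% parasitemia final; luciferase-reporter P. falciparum; cpd 96 h, 37 C, 5% CO2; luciferase detection reagent; luminescence.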
# Starred values were filed as active, the others as inactive; ? = inconclusive; / = not tested or not shown; [ ] = another dose, or the depositor's remark. Unless noted, calls come from the whole dose curve; as a rule, active = well fitted inhibition curve with a large enough effect; inconclusive = small, poorly fitted or top-dose-only effect, or another doubt; inactive = no such curve, though single readings can be large or run the other way.
SMILES,LmPK inh,Pf growth 48h,Shiga toxin inh,CHX counter,Pf growth 96h
CCNc1c(NS(=O)(=O)c2ccc(F)c(Cl)c2)c(=O)oc2ccccc12,-3%,-5%,2,-5,19%
COc1cccc(OC)c1C(=O)NC(=O)Nc1c(F)c(F)c(F)c(F)c1F,-1%,7.4µM*,17,0,2.1µM*
Cc1occc1-c1nnc(SCC(=O)Nc2ccccn2)o1,9%,238%,38*,17*,-20%
CCOC(=O)N1CCN(C(=O)/C=C/c2cccc([N+](=O)[O-])c2)CC1,-5%,-14%,13,3,?
CC(C)Cc1nnc(NC(=O)CCS(=O)(=O)c2ccc(Cl)cc2)s1,-6%,0%,11,6,26%
CCOc1ccccc1C(=O)Nc1ccccc1-c1ccccc1,1%,13%,-7,-4,4.1µM*
Cc1csc(NC(=O)c2cnc3ccccc3n2)n1,1%,45%,22,8.4*,179%
CC(C)(C)c1ccc(C(=O)Nc2ccc(C(=O)NCc3cccnc3)cc2)cc1,-1%,6.6µM*,21,11,-1%
CN(C)CCCNCC(=O)NN(c1ccccc1)c1ccccc1,-2%,-1%,-1,-3,61%
COc1ccccc1NC(=S)N(Cc1cccnc1)Cc1ccco1,-2%,12µM*,31,13,-1%
COc1ccc(-c2noc(CNC(=O)c3ccc4c(c3)OCO4)n2)cc1,-1%,12%,-11,-3,-22%
O=C1C(C=Nc2ccccc2O)=C(O)c2ccccc21,?,99%,51*,32*,?
Cc1oc(-c2ccc(Cl)cc2)nc1CS(=O)CC(=O)NC1CCCC1 (configuration not stated),-1%,24%,8,-1,?
O=C(Nc1cnccn1)Nc1cccc(Cl)c1Cl,1%,11%,16,26*,?
CN(C)c1ccc(/C=C/C(=O)c2ccccc2O)cc1,-1%[11.5 µM],448%,113,40*,0%
COc1cccc(C(=O)C2CCCN(C(=O)CCC3=NNC(=O)CC3)C2)c1 (configuration not stated),-2%,24%,46*,16*,21%
c1ccc(-n2ncc3c(NCCN4CCOCC4)ncnc32)cc1,0%,85%,72*,22*,12µM*
CCN(CC)c1ccc(NC(=O)CCc2nnc3ccc(N4CCCC4)nn23)c(C)c1,-2%,12µM*,-1,1,?
O=C(c1ncc[nH]1)c1cccs1,8%,78%,24,29*,38%
CSc1nc(-c2ccc(Cl)cc2Cl)[nH]c(=O)c1C#N,0%,4%,-13,-6,-6%
COc1ccc(/C=C/C(=O)OCC(=O)NC2CCCC2)c(OC)c1,/,-18%,/,/,23%
C=CCNC(=O)c1ccc(N(CC=C)S(C)(=O)=O)cc1,1%,-10%,0,-1,-15%
CCc1nc(SCC(=O)Nc2ccc(F)cc2F)c2c(=O)n(C)c(=O)n(C)c2n1,3%,3%,-13,0,35%
CC1CC=CC2C1C(=O)N(Cc1ccccc1)C2c1ccc2ccccc2c1 (configuration not stated),/,/,16,-6,/
COC(=O)C1=C(C(=O)OC)[C@@H]2Nc3ccccc3[C@@]23C[C@@H](C(=O)OC)N(S(=O)(=O)c2cccs2)C3=N1,4%[11.5 µM],/,/,/,/
SMILES,LmPK inh,Pf growth 48h,Shiga toxin inh,CHX counter,Pf growth 96h
Cn1c(-c2ccccc2)c(/C=N/NC(=O)c2cccnc2)c2ccccc21,-1%,-22%,68*,21*,?
Cc1c(NC(=O)c2cccc(NC(=O)Cc3ccc(F)cc3)c2)c(=O)n(-c2ccccc2)n1C,/,-19%,/,/,?
Nc1nc(NCc2ccco2)nc(N2CCN(Cc3ccccc3)CC2)c1[N+](=O)[O-],4%,-13%,-12,0,?
COc1cccc(NC(=O)Nc2nccc(C)n2)c1,-22%,82%,72*,38*,12%
COC(=O)c1cc(OC)c(OC)cc1NC(=O)CCc1ccc(C)o1,4%,10µM*,-10,-2,17%
CCOC(=O)c1[nH]c(C)c(C(=O)NC2CCCCCC2)c1C,-1%,10%,24,-3,9.3µM*
CCCCCOC(=O)Cc1c(C)nc(-c2ccccc2)[nH]c1=O,-2%,1.9µM*,-7,-1,?
CCOP(=O)(OCC)c1nc(-c2ccc(F)cc2)oc1NCc1ccccc1,4%,?,-19,-1,?
COC(=O)C(Cc1ccccc1)OS(N)(=O)=O (configuration not stated),-7%,78%,2,1,-20%
CCc1cccc2c1NC(=O)C2(O)CC(=O)c1cccs1 (configuration not stated),0%,-14%,16,-2,-3%
COc1cc2c(cc1OC)C(c1cccs1)N(C(=O)c1cccc(S(=O)(=O)N(C)C)c1)CC2 (configuration not stated),3%,?,-13,-2,?
OC(COc1ccc2ccccc2c1Cl)CN1CCOCC1 (configuration not stated),6%,133%,105*,37*,15%
COc1ccc(OC)c(C(=O)NC(CC(N)=O)c2ccc(N3CCC(Cc4ccccc4)CC3)c([N+](=O)[O-])c2)c1 (configuration not stated),-3%,3%,-7,-2,13%
Nn1c(SCc2cn3cc(Cl)ccc3n2)nnc1-c1ccncc1,8%,-3%,-2,2,2%
CCCN(CCc1cccs1)[C@H]1CCc2c(O)cccc2C1,/,6.7µM*,/,/,1.5µM*
COc1ccc(C2CC(c3ccccc3)=NN2C(=O)COC(=O)C2(C)CC2(Cl)Cl)cc1 (configuration not stated),-4%,?,7,7,9.3µM*
O=C(Nc1nc2ccccc2n1CCOc1ccccc1)c1ccco1,2%,2.9µM*,80,48*,2.9µM*
CCOC(=O)c1[nH]c(C)c(C(=O)NC2CCCC2)c1C,-2%,/,-13,-3,-4%
Cc1ccc(C)c(NC(=O)C(C)N2C(=O)c3ccccc3C2=O)c1 (configuration not stated),-1%,15%,-1,-4,8%
O=c1oc2ccccc2n1CSc1nc2ccccc2s1,0%,264%,96*,41*,-5%
CC(=O)C1=C(O)C(=O)N(c2ccc(Br)cc2)C1c1ccccc1[N+](=O)[O-] (configuration not stated),-3%,?,-2,-2,?
NC(=O)C1CCCN(Cc2ccc3ccccc3c2)C1 (configuration not stated),4%,?,-16,1,2.6µM*
O=[N+]([O-])c1cc2c(c(CSc3ncccn3)c1)OCOC2,0%,58%,60,21*,57%
Cc1ccc(NC(=O)c2cc(N3C(=O)C4CC=CCC4C3=O)ccc2N2CCCCC2)cc1 (configuration not stated),5%,5%,-3,-3,15µM*
Cc1cc(-c2csc(NC(=O)c3cc4ccccc4o3)n2)c(C)n1C,-6%,56%,40*,32*,-19%
COc1ccc(C(=O)Nc2ccccc2-c2ccccc2)cc1Cl,-2%,-9%,-5,-2,-10%

# Screening results (PubChem BioAssay)
